Assay results taken from the supplement of paper PMC10849652.
Of roughly 7,900 targets only a part is listed; those with a hit were picked by preference. About 0.6% of all pairs of compound and target were hits.

Columns and labels:
Assay in all cases: log2 fold change, soluble protein after heating vs DMSO (PISA); higher = thermal stabilisation; K562 cells, 10 uM, 30 min; active = over 0.2 and 3.5 SD of the protein, either way, in both replicates (recomputed)
volasertib = compound: CC[C@@H]1C(=O)N(C)c2cnc(Nc3ccc(C(=O)N[C@H]4CC[C@H](N5CCN(CC6CC6)CC5)CC4)cc3OC)nc2N1C(C)C [volasertib]
How it was run: (§1)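 K562 cells at 2×10^6 cells/mL were given 10 μM compound for 30 min. Aliquots then went through 3 min of heating across 48°C-58°C, were pooled, and were extracted in PBS with 0.5% NP-40 at 4°C, and the supernatant after 21,000xg for 90 min was quantified by TMTpro 16plex LC-MS/MS with channel sums equalised. Thermal stability relative to control samples, from duplicates, is given as log2 fold change.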

[1] = compound: CC[C@H](C)N1C=C(C2=C(C=C(C=C21)C3=CN=C(C=C3)N4CCNCC4)C(=O)NCC5=C(C=C(NC5=O)C)C)C
How it was run: as §1

epoxomicin = compound: CC[C@H](C)[C@@H](C(=O)N[C@@H]([C@@H](C)O)C(=O)N[C@@H](CC(C)C)C(=O)[C@]1(CO1)C)NC(=O)[C@H]([C@@H](C)CC)N(C)C(=O)C [epoxomicin]
How it was run: as §1

[2] = compound: CCn1c(C(=O)N(C2CC2)C2CC2)cc2c3c(ncn3C)c(Nc3cc(C)n(C)n3)nc21
How it was run: as §1

[3] = compound: CCn1cc(-c2ccnc3[nH]c(-c4cccc(CN(C)C)c4)cc23)c(-c2ccc(NC(=O)N(C)C)cc2)n1
How it was run: as §1

rosiglitazone = compound: CN(CCOC1=CC=C(C=C1)C[C@H]2C(=O)NC(=O)S2)C3=CC=CC=N3 (racemic) [rosiglitazone]
How it was run: as §1

[4] = compound: CN1CCC(CNc2ccc3ncc(-c4cccc(OC(F)(F)F)c4)n3n2)CC1
How it was run: as §1

alvocidib = compound: CN1CC[C@H](c2c(O)cc(O)c3c(=O)cc(-c4ccccc4Cl)oc23)[C@H](O)C1 [alvocidib]
How it was run: as §1

Tubastatin A = compound: CN1CCc2c(c3ccccc3n2Cc2ccc(C(=O)NO)cc2)C1 [Tubastatin A]
How it was run: as §1

[5] = compound: CNC(=O)C1=CC=CC=C1NC2=NC(=NC=C2Cl)NC3=C(C=C(C=C3)N4CCOCC4)OC
How it was run: as §1

[6] = compound: CC[C@@H]1C(=O)N(C)c2cnc(Nc3ccc(C(=O)NC4CCN(C)CC4)cc3OC)nc2N1C1CCCC1
How it was run: as §1

[7] = compound: CN(C)CC(=O)Nc1ccc2[nH]c(=O)c3ccccc3c2c1
How it was run: as §1

[8] = compound: CN1C2=C(C3=C1C(=O)N(N=C3)CC4=CC(=CC=C4)N)SC(=C2)S(=O)C
How it was run: as §1

saracatinib = compound: CN1CCN(CCOc2cc(OC3CCOCC3)c3c(Nc4c(Cl)ccc5c4OCO5)ncnc3c2)CC1 [saracatinib]
How it was run: as §1

sotrastaurin = compound: CN1CCN(c2nc(C3=C(c4c[nH]c5ccccc45)C(=O)NC3=O)c3ccccc3n2)CC1 [sotrastaurin]
How it was run: as §1

defactinib = compound: CNC(=O)c1ccc(Nc2ncc(C(F)(F)F)c(NCc3nccnc3N(C)S(C)(=O)=O)n2)cc1 [defactinib]
How it was run: as §1

rucaparib = compound: CNCc1ccc(-c2[nH]c3cc(F)cc4c3c2CCNC4=O)cc1 [rucaparib]
How it was run: as §1

[9] = compound: CNc1nc(-c2ccc3c(N)n[nH]c3c2)cc(N2C[C@@H](C(=O)NC3CCCCC3)CC[C@H]2C)n1
How it was run: as §1

encorafenib = compound: COC(=O)N[C@@H](C)CNc1nccc(-c2cn(C(C)C)nc2-c2cc(Cl)cc(NS(C)(=O)=O)c2F)n1 [encorafenib]
How it was run: as §1

[10] = compound: COC(=O)[C@H](CCSC)NC(=O)C1=C(C=C(C=C1)NC[C@H](CS)N)C2=CC=CC=C2
How it was run: as §1

Measured: log2 fold change

MOB2 isoform 3 (UniProt Q70IA6)
inactive: volasertib -0.231 | [1] 0.207 | epoxomicin -0.193 | [2] -0.036 | [3] -0.029 | rosiglitazone -0.004 | [4] -0.103 | alvocidib -0.017 | Tubastatin A -0.073 | [5] -0.123

NOLC1 isoform 3 (UniProt Q14978)
Sequence of UniProt Q14978 (Q14978 whole entry, looked up): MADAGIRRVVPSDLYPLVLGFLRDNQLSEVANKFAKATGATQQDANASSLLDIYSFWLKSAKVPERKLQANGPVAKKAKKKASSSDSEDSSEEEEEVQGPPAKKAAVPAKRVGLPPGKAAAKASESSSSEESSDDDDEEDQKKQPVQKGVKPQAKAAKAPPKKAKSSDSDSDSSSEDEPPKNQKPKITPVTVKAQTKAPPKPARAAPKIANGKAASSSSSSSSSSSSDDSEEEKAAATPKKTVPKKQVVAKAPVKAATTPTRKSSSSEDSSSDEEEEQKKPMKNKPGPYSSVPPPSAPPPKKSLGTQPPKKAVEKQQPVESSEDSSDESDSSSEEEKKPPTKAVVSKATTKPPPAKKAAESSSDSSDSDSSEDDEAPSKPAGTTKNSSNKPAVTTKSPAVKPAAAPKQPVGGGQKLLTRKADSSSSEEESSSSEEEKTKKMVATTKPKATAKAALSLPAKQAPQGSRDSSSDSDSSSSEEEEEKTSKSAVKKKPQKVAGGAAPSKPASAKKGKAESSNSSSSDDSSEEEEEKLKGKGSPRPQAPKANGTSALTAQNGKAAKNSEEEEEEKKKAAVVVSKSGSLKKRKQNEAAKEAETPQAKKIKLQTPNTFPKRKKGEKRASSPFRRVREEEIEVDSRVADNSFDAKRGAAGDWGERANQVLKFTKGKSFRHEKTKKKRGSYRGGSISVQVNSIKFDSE
inactive: [2] -0.275 | alvocidib 0.083 | [5] 0.018

MSANTD2 (UniProt Q6P1R3)
Sequence of UniProt Q6P1R3 (Q6P1R3 whole entry, looked up): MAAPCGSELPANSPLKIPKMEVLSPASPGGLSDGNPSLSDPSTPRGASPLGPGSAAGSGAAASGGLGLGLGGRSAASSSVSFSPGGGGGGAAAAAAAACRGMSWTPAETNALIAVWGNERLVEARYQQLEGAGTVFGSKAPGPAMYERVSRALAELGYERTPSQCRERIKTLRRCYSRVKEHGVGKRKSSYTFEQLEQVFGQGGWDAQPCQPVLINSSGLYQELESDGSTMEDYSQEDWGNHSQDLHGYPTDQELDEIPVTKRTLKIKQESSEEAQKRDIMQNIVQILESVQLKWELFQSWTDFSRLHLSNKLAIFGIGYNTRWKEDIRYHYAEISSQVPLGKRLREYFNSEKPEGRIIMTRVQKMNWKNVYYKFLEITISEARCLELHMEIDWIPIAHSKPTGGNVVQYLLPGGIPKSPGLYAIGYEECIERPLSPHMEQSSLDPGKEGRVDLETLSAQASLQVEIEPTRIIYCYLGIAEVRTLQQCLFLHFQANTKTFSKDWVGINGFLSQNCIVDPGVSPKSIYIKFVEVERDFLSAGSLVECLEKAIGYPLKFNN
inactive: [6] -0.071 | epoxomicin -0.273 | [7] 0.004 | [8] 0.13 | saracatinib -0.248 | sotrastaurin 0.105 | Tubastatin A 0.032 | defactinib -0.113 | rucaparib -0.32 | [9] 0.03 | encorafenib -0.067 | [10] -0.01

NECTIN2 isoform 2 (UniProt Q92692)
Sequence of UniProt Q92692 (Q92692 whole entry, looked up): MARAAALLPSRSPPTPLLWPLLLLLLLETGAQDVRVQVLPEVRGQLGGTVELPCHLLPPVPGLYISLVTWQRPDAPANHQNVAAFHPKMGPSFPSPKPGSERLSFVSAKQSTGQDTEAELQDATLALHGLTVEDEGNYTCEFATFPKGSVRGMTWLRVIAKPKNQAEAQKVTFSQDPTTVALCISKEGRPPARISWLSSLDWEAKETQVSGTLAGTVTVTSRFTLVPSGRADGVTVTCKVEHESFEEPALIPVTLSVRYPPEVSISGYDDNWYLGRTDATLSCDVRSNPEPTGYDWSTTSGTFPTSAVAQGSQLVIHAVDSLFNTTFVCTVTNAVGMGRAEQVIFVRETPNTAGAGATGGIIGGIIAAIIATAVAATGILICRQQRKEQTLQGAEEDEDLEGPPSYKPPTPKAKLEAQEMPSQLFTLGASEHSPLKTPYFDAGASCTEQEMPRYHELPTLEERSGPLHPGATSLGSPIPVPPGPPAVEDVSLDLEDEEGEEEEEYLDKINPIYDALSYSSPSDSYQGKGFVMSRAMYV
inactive: [6] 0.175 | [1] 0.106 | epoxomicin -0.132 | [2] 0.05 | [3] -0.104 | [7] -0.063 | rosiglitazone -0.151 | [8] -0.146 | [4] 0.318 | saracatinib 0.188 | sotrastaurin 0.288 | [5] 0.062 | defactinib 0.11 | rucaparib -0.039 | [9] 0.158 | encorafenib 0.077 | [10] 0.049

PACRGL (UniProt Q8N7B6)
inactive: sotrastaurin -0.075

MOB3B (UniProt Q86TA1)
inactive: [1] -0.045 | [2] 0.149 | [3] -0.016 | [7] 0.034 | rosiglitazone 0.202 | [4] -0.159 | alvocidib -0.428 | Tubastatin A -0.03 | [5] -0.324 | defactinib -0.252 | [10] 0.078
active: volasertib -0.633

MITF (UniProt O75030)
Sequence of UniProt O75030 (O75030 whole entry, looked up): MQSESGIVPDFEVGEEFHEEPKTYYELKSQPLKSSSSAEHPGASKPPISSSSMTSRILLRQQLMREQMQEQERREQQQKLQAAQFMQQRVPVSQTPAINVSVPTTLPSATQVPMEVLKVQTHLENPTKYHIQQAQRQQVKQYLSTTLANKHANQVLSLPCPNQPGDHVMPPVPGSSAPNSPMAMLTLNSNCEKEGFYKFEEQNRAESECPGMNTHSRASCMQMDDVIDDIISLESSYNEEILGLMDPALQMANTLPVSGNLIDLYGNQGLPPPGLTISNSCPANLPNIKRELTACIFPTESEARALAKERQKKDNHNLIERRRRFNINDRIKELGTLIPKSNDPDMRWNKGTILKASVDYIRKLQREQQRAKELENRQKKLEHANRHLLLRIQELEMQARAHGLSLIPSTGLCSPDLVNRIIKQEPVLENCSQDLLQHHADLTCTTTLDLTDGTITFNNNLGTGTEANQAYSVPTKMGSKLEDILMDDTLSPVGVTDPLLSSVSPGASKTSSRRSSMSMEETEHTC
inactive: [6] 0.014 | [1] 0.02 | [2] -0.051 | [3] 0.044 | [7] -0.231 | [4] -0.046 | sotrastaurin -0.08 | [5] 0.034 | defactinib 0.111 | rucaparib -0.186 | encorafenib -0.058 | [10] 0.064

NEU3 isoform 2 (UniProt Q9UQ49)
Sequence of UniProt Q9UQ49 (Q9UQ49 whole entry, looked up): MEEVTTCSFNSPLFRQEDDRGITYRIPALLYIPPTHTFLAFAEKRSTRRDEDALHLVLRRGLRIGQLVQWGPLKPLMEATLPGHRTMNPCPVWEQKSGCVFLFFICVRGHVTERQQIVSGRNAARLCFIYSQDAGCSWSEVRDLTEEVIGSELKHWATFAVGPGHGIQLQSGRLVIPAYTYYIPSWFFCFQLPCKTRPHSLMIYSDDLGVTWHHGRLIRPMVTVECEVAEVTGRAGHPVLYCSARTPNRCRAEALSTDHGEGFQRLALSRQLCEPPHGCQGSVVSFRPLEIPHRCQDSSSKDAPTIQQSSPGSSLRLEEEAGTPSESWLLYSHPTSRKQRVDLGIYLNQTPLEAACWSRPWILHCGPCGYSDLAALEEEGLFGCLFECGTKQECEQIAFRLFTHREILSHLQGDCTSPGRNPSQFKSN
inactive: volasertib -0.158 | [2] -0.074 | sotrastaurin 0.004 | [5] 0.091

NCOA5 (UniProt Q9HCD5)
Sequence of UniProt Q9HCD5 (Q9HCD5 whole entry, looked up): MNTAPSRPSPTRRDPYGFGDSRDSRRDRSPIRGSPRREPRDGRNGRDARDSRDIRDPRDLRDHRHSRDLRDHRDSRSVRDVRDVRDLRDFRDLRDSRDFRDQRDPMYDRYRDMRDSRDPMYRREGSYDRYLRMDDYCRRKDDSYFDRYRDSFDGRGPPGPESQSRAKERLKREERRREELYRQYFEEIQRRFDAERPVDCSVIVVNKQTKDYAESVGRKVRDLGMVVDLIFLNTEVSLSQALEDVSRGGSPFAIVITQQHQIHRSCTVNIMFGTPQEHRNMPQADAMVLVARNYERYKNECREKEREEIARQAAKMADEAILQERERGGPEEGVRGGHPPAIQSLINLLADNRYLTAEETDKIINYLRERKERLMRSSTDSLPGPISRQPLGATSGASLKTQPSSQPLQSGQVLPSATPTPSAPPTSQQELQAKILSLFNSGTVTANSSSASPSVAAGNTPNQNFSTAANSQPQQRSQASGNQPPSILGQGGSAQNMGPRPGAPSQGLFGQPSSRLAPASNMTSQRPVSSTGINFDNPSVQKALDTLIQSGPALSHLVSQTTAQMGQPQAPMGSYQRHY
inactive: volasertib 0.072 | [1] -0.019 | [2] 0.026 | [3] 0.038 | [8] 0.187 | [4] 0.036 | saracatinib 0.002 | sotrastaurin 0.188 | [5] -0.081 | [9] -0.04

NDUFA7 (UniProt M0R0N0)
inactive: [2] -0.017 | [7] -0.092 | rosiglitazone 0.081 | sotrastaurin 0.201 | [5] -0.195 | defactinib 0.076 | [10] 0.093

MLH1 (UniProt P40692)
inactive: volasertib -0.385 | epoxomicin 0.11 | [3] 0.073 | rosiglitazone 0.264 | [8] 0.268 | [4] 0.112 | saracatinib -0.103 | alvocidib -0.235 | Tubastatin A 0.158 | [9] -0.168

NKTR (UniProt P30414)
inactive: volasertib -0.152 | [2] -0.102 | rosiglitazone 0.39
active: [5] 0.939

MTFR1L (UniProt Q9H019)
Sequence of UniProt Q9H019 (Q9H019 whole entry, looked up): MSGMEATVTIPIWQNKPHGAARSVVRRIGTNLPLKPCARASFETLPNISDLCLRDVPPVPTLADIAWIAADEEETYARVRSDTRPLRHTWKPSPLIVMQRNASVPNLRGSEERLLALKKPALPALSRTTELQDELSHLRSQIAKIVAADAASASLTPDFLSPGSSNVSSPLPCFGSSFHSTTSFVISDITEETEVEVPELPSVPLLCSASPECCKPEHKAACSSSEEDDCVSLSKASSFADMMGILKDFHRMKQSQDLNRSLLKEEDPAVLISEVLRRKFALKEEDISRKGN
inactive: [1] 0.036 | epoxomicin 0.023 | [2] -0.145 | [3] -0.186 | [7] 0.08 | rosiglitazone -0.019 | [8] 0.013 | [4] -0.296 | saracatinib 0.052 | sotrastaurin -0.037 | alvocidib -0.106 | Tubastatin A 0.052 | [5] -0.024 | defactinib -0.085 | [9] -0.054 | [10] -0.14
active: volasertib -0.586

OGFOD2 (UniProt Q6N063)
Sequence of UniProt Q6N063 (Q6N063 whole entry, looked up): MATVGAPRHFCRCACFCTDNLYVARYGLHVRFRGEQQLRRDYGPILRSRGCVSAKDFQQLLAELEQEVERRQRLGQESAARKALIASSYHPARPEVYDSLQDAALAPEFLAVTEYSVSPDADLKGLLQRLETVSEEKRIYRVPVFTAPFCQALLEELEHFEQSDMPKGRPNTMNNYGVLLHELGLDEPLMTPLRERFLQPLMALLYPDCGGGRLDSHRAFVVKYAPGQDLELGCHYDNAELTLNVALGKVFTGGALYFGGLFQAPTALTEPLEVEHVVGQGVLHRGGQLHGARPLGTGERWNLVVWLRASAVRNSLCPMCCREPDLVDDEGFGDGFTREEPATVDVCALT
active: [3] -0.372
inactive: [6] -0.007 | [1] -0.019 | epoxomicin 0.08 | [2] -0.033 | [7] 0.035 | rosiglitazone -0.027 | [8] 0.147 | [4] -0.112 | saracatinib 0.095 | alvocidib -0.035 | Tubastatin A -0.08 | [5] 0.094 | defactinib -0.076 | rucaparib -0.029 | [9] 0.009 | encorafenib 0.133 | [10] 0.032

MORC2 (UniProt Q9Y6X9)
Sequence of UniProt Q9Y6X9 (Q9Y6X9 whole entry, looked up): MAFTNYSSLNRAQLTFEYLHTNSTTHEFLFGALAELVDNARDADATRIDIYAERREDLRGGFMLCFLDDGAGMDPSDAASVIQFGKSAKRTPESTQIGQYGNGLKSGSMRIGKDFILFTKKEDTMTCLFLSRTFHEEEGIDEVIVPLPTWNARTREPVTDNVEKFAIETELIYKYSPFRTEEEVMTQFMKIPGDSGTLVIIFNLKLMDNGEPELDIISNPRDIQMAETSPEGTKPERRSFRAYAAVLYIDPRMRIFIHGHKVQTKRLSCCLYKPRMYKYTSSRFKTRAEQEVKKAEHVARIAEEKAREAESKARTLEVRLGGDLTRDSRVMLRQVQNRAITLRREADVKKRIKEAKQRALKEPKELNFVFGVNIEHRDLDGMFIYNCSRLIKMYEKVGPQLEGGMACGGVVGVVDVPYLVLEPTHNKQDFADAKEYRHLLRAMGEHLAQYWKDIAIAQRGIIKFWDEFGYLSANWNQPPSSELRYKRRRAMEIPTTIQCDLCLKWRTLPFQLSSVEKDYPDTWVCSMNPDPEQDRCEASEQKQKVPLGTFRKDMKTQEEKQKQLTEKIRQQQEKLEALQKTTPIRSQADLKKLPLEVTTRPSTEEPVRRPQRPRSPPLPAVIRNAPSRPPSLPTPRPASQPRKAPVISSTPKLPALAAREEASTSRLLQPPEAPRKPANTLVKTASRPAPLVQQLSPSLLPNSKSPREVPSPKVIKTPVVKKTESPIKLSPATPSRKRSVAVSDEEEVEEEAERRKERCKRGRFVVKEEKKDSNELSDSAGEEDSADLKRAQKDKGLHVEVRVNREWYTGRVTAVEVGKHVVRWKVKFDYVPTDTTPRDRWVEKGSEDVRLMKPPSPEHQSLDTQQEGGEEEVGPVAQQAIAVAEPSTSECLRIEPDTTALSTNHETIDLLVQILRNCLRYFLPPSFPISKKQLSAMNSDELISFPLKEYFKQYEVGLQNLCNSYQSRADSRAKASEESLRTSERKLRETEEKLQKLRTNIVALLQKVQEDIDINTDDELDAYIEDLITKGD
inactive: epoxomicin 0.118 | [2] -0.347 | rosiglitazone 0.106 | [5] 0.124
active: volasertib -0.8
